Assay in all cases: DAPPL (digital affinity profiling via proximity ligation, sequencing); 10 mM Tris-HCl pH 7.5, 50 mM NaCl, 1 mM DTT, 4% glycerol, room temperature, 30 min; GST-TFs on glutathione beads, 16-mer random dsDNA library, 0.1% formaldehyde crosslink after washing; high values mean tight binding
One assay has as its target T1, FEV (Homo sapiens, UniProt Q99581 1-238).
T1 sequence: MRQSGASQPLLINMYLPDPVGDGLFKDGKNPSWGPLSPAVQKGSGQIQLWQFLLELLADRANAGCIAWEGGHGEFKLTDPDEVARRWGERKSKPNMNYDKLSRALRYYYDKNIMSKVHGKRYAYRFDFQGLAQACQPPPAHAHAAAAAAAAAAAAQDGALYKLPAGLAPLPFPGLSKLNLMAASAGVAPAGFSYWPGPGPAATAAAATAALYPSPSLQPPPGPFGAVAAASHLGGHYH
Particulars: protein: recombinant; tags: N-terminal GST; dsDNA, one strand shown. A digest of the protocol: (§1)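 Binding signal is each hexamer's read frequency for a factor divided by its frequency in the tag-only sample. The factors were GST-fused human transcription factors from yeast, captured on glutathione beads, DNA-barcoded and pooled with that sample. Pools were incubated with 200 nmole of a random double-stranded 16-mer DNA library in Tris/NaCl/DTT/glycerol buffer at room temperature for 30 min, then washed, crosslinked with 0.1% formaldehyde, proximity-ligated with BsaI/T4 ligase (1 h, 37 °C), PCR-amplified and sequenced on an Illumina NextSeq500.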

The next assay deals with ETV5 (Homo sapiens, UniProt P41161 1-510). Particulars: protein: recombinant; tags: N-terminal GST; dsDNA, one strand shown. A digest of the protocol:
as §1

For a further assay, the target named is HSF1 (Homo sapiens, UniProt Q00613 1-529). The following applies: protein: recombinant; tags: N-terminal GST; chain copies: 3; dsDNA, one strand shown. A digest of the protocol:
as §1

The target in another assay is T2, SPIC (Homo sapiens, UniProt Q8N5J4 1-248).
T2 sequence: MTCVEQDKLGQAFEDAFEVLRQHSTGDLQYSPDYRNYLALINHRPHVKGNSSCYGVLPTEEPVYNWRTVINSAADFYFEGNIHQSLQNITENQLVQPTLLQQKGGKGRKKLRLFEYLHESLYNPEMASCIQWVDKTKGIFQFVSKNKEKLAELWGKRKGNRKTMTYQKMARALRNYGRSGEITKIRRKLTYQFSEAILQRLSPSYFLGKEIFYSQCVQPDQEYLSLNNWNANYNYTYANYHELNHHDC
Particulars: protein: recombinant; tags: N-terminal GST; dsDNA, one strand shown. The gist of the method:
as §1

The target of another assay is ELF4 (Homo sapiens, UniProt Q99607 1-663). The following applies: protein: recombinant; tags: N-terminal GST; dsDNA, one strand shown. A digest of the protocol:
as §1

In another assay the target is T3, ELK4 (Homo sapiens, UniProt P28324-2 1-405).
T3 sequence: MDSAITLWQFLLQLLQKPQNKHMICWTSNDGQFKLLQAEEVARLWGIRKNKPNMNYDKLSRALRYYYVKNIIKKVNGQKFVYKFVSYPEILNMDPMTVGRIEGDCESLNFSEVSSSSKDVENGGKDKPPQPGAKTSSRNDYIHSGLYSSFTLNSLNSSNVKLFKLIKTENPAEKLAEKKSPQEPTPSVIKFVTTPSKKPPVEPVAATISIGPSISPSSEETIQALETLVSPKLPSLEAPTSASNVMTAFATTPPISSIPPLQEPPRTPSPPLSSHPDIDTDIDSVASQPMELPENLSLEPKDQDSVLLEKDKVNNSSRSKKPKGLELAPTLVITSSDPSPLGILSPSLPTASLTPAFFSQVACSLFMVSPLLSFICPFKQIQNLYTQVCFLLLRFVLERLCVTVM
Particulars: protein: recombinant; tags: N-terminal GST; dsDNA, one strand shown. A digest of the protocol:
as §1

Another assay deals with T4, ETV2 (Homo sapiens, UniProt O00321 1-342).
T4 sequence: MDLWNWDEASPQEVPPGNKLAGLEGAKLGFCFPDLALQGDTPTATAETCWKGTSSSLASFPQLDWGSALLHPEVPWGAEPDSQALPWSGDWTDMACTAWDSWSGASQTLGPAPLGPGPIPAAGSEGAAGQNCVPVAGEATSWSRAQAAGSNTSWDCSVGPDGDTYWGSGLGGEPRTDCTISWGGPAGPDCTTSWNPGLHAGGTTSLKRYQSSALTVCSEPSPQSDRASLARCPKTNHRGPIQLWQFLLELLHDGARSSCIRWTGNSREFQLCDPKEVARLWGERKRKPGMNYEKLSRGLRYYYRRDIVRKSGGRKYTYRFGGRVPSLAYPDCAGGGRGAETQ
Particulars: protein: recombinant; tags: N-terminal GST; dsDNA, one strand shown. A digest of the protocol: as §1

Another assay concerns the target T5, ELF3 (Homo sapiens, UniProt P78545 1-371).
T5 sequence: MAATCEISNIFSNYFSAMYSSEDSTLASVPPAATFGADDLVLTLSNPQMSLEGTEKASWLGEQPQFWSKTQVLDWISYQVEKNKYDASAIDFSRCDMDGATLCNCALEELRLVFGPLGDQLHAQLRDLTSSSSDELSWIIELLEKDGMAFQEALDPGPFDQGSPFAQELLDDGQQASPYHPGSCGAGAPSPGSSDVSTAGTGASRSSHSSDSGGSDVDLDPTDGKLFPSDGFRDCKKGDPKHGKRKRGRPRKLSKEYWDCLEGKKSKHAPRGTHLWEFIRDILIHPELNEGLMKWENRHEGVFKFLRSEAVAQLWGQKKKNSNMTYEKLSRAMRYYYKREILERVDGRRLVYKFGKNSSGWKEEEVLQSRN
The following applies: protein: recombinant; tags: N-terminal GST; dsDNA, one strand shown. The gist of the method:
as §1

For a further assay, the target named is CRX (Homo sapiens, UniProt O43186 1-299). The following applies: protein: recombinant; tags: N-terminal GST; dsDNA, one strand shown. A digest of the protocol: as §1
In another assay the target is ETV1 (Homo sapiens, UniProt P50549 1-477). The following applies: protein: recombinant; tags: N-terminal GST; dsDNA, one strand shown. A digest of the protocol:
as §1

The target of the next assay is T6, ERF (Homo sapiens, UniProt P50548 1-548).
T6 sequence: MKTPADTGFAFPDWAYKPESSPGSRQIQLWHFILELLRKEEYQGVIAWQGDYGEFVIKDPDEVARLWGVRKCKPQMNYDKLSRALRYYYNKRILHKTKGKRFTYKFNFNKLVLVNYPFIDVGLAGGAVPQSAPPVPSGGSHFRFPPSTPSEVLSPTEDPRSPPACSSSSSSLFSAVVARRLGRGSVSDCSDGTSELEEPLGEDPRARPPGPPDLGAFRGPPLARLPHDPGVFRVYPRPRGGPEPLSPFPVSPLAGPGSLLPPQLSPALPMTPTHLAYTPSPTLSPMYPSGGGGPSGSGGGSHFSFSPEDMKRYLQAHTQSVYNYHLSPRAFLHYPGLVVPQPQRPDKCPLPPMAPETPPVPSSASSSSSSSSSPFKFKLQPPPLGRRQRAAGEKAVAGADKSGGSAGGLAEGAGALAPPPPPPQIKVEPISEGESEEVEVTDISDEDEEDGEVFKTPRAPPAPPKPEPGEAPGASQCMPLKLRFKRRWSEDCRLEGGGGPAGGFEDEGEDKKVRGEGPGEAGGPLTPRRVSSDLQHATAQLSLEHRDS
Particulars: protein: recombinant; tags: N-terminal GST; dsDNA, one strand shown. The gist of the method: as §1

The target in the next assay is T7, ETV3L (Homo sapiens, UniProt Q6ZN32 1-361).
T7 sequence: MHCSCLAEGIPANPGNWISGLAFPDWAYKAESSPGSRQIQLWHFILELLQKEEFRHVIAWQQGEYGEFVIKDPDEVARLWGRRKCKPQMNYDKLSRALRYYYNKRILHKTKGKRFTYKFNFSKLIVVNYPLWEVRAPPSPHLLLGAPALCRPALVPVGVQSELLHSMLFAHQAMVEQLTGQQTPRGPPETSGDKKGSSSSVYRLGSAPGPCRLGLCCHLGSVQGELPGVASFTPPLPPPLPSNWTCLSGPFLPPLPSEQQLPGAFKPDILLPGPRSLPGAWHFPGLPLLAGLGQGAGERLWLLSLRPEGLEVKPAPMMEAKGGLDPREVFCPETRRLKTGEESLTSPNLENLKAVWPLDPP
Particulars: protein: recombinant; tags: N-terminal GST; dsDNA, one strand shown. A digest of the protocol: as §1

The target of the next assay is T8, ETS2 (Homo sapiens, UniProt P15036 1-469).
T8 sequence: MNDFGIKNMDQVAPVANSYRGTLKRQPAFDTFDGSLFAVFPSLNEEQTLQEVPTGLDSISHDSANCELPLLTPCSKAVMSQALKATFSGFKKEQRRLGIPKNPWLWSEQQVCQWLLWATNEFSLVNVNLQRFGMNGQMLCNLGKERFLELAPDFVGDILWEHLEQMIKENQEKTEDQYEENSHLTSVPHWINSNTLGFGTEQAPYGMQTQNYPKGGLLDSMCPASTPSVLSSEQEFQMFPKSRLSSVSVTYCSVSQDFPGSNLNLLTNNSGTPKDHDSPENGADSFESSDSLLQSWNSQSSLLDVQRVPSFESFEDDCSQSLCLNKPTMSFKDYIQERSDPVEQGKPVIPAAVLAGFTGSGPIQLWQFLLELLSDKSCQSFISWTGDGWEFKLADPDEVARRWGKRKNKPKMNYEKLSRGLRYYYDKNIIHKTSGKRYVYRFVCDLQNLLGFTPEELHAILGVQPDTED
Particulars: protein: recombinant; tags: N-terminal GST; dsDNA, one strand shown. The gist of the method:
as §1

The target of a further assay is T9, SPDEF (Homo sapiens, UniProt O95238 1-335).
T9 sequence: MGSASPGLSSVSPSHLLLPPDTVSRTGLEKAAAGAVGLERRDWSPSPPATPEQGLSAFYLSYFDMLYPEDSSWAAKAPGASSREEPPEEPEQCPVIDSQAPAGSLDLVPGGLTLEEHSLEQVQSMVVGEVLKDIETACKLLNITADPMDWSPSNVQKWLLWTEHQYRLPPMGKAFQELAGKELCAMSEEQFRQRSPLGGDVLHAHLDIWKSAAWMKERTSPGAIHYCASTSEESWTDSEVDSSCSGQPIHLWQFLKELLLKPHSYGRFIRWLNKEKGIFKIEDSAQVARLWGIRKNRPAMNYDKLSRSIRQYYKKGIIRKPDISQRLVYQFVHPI
The following applies: protein: recombinant; tags: N-terminal GST; dsDNA, one strand shown. The gist of the method:
as §1

The next assay addresses T10, ETV7 (Homo sapiens, UniProt Q9Y603 1-341).
T10 sequence: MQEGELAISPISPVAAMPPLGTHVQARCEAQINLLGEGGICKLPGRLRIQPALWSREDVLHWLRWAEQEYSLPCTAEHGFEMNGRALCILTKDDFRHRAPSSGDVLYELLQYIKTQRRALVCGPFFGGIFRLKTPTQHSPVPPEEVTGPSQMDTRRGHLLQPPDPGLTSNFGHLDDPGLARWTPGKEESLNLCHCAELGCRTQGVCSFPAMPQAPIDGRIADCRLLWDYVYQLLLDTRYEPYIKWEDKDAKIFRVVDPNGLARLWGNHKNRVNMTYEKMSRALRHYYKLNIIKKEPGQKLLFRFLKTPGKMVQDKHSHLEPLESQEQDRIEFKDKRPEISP
Particulars: protein: recombinant; tags: N-terminal GST; dsDNA, one strand shown. A digest of the protocol:
as §1

Another assay concerns the target T11, ELF5 (Homo sapiens, UniProt Q9UKW6-2 1-255).
T11 sequence: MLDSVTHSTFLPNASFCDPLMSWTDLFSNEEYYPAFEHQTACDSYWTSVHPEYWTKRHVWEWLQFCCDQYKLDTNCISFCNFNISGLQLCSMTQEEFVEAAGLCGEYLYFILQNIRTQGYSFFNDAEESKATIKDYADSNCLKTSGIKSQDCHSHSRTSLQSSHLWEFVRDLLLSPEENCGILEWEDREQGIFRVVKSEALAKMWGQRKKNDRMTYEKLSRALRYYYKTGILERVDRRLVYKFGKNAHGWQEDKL
Particulars: protein: recombinant; tags: N-terminal GST; dsDNA, one strand shown. The gist of the method: as §1

A further assay deals with T12, ETV3 (Homo sapiens, UniProt P41162-2 1-143).
T12 sequence: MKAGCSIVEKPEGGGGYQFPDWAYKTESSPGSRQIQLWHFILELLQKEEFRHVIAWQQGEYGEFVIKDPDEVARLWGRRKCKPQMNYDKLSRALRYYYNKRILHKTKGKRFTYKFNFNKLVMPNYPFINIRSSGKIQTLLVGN
Particulars: protein: recombinant; tags: N-terminal GST; dsDNA, one strand shown. The gist of the method:
as §1

In another assay the target is ETV6 (Homo sapiens, UniProt P41212 1-452). Particulars: protein: recombinant; tags: N-terminal GST; dsDNA, one strand shown. A digest of the protocol: as §1
Chain of ETV6 (P41212 whole entry): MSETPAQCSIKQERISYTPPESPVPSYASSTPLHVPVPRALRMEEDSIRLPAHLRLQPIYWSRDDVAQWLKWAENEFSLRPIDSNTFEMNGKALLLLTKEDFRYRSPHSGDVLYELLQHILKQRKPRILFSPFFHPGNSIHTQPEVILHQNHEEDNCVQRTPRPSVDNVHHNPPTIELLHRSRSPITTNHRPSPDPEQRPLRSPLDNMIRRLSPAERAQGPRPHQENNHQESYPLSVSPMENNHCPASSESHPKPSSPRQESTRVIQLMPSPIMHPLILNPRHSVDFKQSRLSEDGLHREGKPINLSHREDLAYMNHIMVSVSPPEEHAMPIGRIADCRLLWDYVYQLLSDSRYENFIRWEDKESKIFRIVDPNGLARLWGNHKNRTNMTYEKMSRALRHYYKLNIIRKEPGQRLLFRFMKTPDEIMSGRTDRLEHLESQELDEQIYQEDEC

Chain of HSF1 (Q00613 whole entry): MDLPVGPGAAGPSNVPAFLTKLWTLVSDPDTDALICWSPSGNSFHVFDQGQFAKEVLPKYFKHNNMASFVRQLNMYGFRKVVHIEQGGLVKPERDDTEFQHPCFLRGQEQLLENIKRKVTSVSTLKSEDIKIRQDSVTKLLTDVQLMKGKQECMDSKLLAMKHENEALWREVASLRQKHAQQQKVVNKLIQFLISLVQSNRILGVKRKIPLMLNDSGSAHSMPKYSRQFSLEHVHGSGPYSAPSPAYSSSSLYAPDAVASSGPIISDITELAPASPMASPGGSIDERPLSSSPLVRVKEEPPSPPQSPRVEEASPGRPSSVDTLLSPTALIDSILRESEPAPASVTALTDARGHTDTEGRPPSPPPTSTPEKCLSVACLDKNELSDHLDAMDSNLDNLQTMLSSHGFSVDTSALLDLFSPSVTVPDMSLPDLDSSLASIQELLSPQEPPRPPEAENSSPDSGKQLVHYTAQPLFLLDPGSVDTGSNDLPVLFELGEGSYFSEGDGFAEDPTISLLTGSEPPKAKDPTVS
Chain of CRX (O43186 whole entry): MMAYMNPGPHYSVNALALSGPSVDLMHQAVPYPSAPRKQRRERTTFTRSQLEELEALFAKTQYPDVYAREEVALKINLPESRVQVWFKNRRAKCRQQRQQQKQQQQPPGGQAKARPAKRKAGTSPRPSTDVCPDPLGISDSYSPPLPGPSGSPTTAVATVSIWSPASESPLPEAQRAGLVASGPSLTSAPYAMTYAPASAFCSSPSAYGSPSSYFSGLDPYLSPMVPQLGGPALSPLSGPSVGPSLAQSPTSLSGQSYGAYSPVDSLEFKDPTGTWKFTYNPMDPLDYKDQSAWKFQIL
Chain of ETV1 (P50549 whole entry): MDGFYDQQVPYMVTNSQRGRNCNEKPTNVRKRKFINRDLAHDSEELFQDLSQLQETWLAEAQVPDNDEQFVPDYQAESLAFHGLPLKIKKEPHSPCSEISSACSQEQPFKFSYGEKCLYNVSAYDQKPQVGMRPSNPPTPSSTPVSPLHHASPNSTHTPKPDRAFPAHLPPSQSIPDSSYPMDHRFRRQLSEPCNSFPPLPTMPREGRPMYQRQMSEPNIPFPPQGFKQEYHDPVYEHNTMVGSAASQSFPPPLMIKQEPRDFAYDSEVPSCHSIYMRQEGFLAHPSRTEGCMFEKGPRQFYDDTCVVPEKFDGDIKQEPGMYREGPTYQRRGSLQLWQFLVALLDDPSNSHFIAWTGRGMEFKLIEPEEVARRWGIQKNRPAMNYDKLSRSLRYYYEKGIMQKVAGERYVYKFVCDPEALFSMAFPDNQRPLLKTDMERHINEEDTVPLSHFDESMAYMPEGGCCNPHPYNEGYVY
Chain of ETV5 (P41161 whole entry): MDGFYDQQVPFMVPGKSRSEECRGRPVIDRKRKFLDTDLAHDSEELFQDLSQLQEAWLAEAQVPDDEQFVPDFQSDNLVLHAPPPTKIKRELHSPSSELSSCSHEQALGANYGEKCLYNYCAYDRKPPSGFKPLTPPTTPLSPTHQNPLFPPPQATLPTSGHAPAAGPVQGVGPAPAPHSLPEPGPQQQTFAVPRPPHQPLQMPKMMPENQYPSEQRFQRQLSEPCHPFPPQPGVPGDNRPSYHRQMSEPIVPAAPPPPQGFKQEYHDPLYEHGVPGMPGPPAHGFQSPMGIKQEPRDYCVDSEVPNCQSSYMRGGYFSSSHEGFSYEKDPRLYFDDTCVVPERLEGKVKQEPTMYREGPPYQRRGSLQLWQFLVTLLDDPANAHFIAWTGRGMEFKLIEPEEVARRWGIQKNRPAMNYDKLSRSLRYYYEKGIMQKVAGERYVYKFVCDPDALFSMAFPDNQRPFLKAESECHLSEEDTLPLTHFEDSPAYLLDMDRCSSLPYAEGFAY
Chain of ELF4 (Q99607 whole entry): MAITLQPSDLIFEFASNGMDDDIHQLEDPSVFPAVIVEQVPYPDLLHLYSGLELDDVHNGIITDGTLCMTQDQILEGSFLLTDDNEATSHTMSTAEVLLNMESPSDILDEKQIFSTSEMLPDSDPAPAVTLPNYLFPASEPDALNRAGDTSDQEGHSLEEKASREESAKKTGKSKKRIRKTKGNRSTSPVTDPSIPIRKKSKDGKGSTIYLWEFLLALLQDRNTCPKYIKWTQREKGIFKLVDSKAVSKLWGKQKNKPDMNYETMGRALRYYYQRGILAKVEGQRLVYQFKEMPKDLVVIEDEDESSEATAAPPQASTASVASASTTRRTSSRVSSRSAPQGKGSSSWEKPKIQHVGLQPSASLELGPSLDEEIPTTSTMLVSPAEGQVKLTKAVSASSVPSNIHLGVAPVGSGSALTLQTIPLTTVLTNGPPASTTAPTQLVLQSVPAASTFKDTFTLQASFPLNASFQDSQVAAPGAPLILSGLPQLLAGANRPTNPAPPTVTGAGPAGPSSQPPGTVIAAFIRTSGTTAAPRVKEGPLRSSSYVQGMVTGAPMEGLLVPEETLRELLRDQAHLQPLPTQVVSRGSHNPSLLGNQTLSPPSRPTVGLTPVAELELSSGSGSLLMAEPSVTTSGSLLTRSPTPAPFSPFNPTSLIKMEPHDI

With GAATAA, the binding signal in the assay with FEV is 1.08 fold enrichment (6-mer frequency, TF over GST control); in the assay with ETV5, 1.09 fold enrichment (6-mer frequency, TF over GST control); with HSF1 it was 1.62 fold enrichment (6-mer frequency, TF over GST control); in the assay with SPIC, 1.17 fold enrichment (6-mer frequency, TF over GST control); in the assay with ELF4, 1.13 fold enrichment (6-mer frequency, TF over GST control); with ELK4, 1.04 fold enrichment (6-mer frequency, TF over GST control). Also, the binding signal was 1.13 fold enrichment (6-mer frequency, TF over GST control) in the assay with ETV2; 1.12 fold enrichment (6-mer frequency, TF over GST control) with ELF3; 1.57 fold enrichment (6-mer frequency, TF over GST control) with CRX; 1.03 fold enrichment (6-mer frequency, TF over GST control) in the assay with ETV1; 1.23 fold enrichment (6-mer frequency, TF over GST control) in the assay with ERF; 1.15 fold enrichment (6-mer frequency, TF over GST control) in the assay with ETV3L. Moreover, the binding signal is 1.09 fold enrichment (6-mer frequency, TF over GST control) with ETS2; 1.09 fold enrichment (6-mer frequency, TF over GST control) with SPDEF; 1.07 fold enrichment (6-mer frequency, TF over GST control) in the assay with ETV7; 1.05 fold enrichment (6-mer frequency, TF over GST control) with ELF5; 1.06 fold enrichment (6-mer frequency, TF over GST control) with ETV3; 1.16 fold enrichment (6-mer frequency, TF over GST control) in the assay with ETV6.

Values taken from article PMC7862700, “An all-to-all approach to the identification of sequence-specific readers for epigenetic DNA modifications on cytosine”.
